# Activity calls are given as the source filed them.
# Assays:
# [1] = system: Plasmodium falciparum Sir2 (PF13_0152, Sir2A); experiment: pfSir2 binders on small-molecule microarrays, primary screen, biochemical, small-molecule microarray, 635 nm fluorescence (AID 1098); conditions: small-molecule microarray binding, fluorescence 635 nm; higher = more signal;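 note: score merges spot fluorescence intensity with its signal-to-noise ratio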
# [2] = small-molecule microarray binders of probe aDKK1, primary screen, biochemical, biotinylated probe, 635/667 nm fluorescence (AID 1099); conditions: higher = more signal;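 note: score merges 667nm spot fluorescence with signal to noise across triplicate slides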
# [3] = small-molecule microarray binders of probe aCHRDL2, primary screen, biochemical, biotinylated probe, 635/667 nm fluorescence (AID 1100); conditions: higher = more signal
# [4] = splicing luciferase reporter signal modulators, primary screen, spliceosome inhibition project, cell-based, HEK293, splice +/- reporter (AID 1101); conditions: luminescence, 24 h, higher = more signal, called active from +8 up or from −8 down;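 note: HEK293 cells carrying a splicing-competent luciferase reporter gene; test concentration not given here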
# [5] = molecular target: Fibroblast growth factor 10 (Homo sapiens) (UniProt O15520); experiment: FGF10 binders on small-molecule microarrays, primary screen, biochemical, small-molecule microarray, 635 nm fluorescence (AID 1102); conditions: FGF10 binding, fluorescence 635 nm, higher = more signal
# [6] = system: glycogen synthase kinase-3 (GSK3A per assay name; protocol says GSK3B); experiment: GSK3 binders on small-molecule microarrays, primary screen, biochemical, small-molecule microarray, 635 nm fluorescence, GSK3A (AID 1103); conditions: small-molecule microarray binding, fluorescence 635 nm; higher = more signal; note: the record names both GSK3A and GSK3B
# [7] = molecular target: Epidermal growth factor receptor (Homo sapiens) (UniProt P00533); experiment: EGFR binders on small-molecule microarrays, primary screen, biochemical, small-molecule microarray, 635 nm fluorescence (AID 1104); conditions: EGFR binding, higher = more signal;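 note: score merges 667 nm emission intensity with spot signal to noise over triplicate slides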
# [8] = molecular target: Follistatin-related protein 3 (Homo sapiens) (UniProt O95633); experiment: FSTL3 binders on small-molecule microarrays, primary screen, biochemical, small-molecule microarray, 635 nm fluorescence (AID 1105); conditions: FSTL3 binding, higher = more signal;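 note: score merges emission near 667 nm and signal to noise per printed spot across three slides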
# [9] = molecular target: Dickkopf-related protein 1 (Homo sapiens) (UniProt O94907); experiment: DKK1 binders on small-molecule microarrays, primary screen, biochemical, small-molecule microarray, 635 nm fluorescence scan (AID 1106); conditions: DKK1 binding, higher = more signal;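 note: score merges emission near 667 nm with signal to noise over three replicate slides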
# [10] = system: Inhibin beta A chain (activin A); experiment: INHBA (activin A) binders on microarrays, primary screen, biochemical, small-molecule microarray, 635 nm fluorescence scan (AID 1107); conditions: small-molecule microarray binding, higher = more signal;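 note: mouse activin A protein probed at 4.33 µg/mL on printed slides; score merges bound-protein fluorescence near 667 nm with spot signal-to-noise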
# [11] = system: Human papillomavirus type 1a protein E7 (residues 44-93); experiment: HPV1a E7 fragment binders on microarrays, primary screen, biochemical, small-molecule microarray, residues 44-93, 635 nm fluorescence (AID 1108); conditions: small-molecule microarray binding, fluorescence 635 nm; higher = more signal;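 note: E7 fragment applied at 1 µg/mL in TBST for 1 h at 4 C; score combines spot fluorescence with its signal to noise ratio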
# [12] = modulators of HCV replicon luciferase signal, primary screen, HCV replication inhibitor project, Huh7 cells, luciferase reporter (AID 1109); conditions: 48 h, higher = more signal;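 note: huh7 hepatoma cells harbouring a luciferase neomycin HCV replicon reporter; luciferase luminescence as measure of HCV replicon replication; test concentration not given here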
# [13] = molecular target: Left-right determination factor 2 (Homo sapiens) (UniProt O00292); experiment: LEFTY2 binders on small-molecule microarrays, primary screen, biochemical, small-molecule microarray, 635 nm fluorescence scan (AID 1110); conditions: LEFTY2 binding, higher = more signal
# [14] = molecular target: Calmodulin-1 (Homo sapiens) (UniProt P0DP23); experiment: CALM1 binders on microarrays, EGTA buffer, profiling panel, biochemical, small-molecule microarray, Cy5-labelled CALM1 (AID 1111); conditions: Cy5-CALM1 binding fluorescence, higher = more signal;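 note: labelled calmodulin applied in Tris saline Tween buffer holding calcium plus EGTA and DTT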
# [15] = molecular target: Calmodulin-1 (Homo sapiens) (UniProt P0DP23); experiment: calcium-bound CALM1 binders on microarrays, profiling panel, artefact control for SMM control-protein annotation, biochemical, small-molecule microarray, Cy5-labelled CALM1, plus calcium (AID 1112); conditions: Cy5-CALM1 binding fluorescence, higher = more signal;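 note: score merges spot fluorescence with signal to noise from triplicate slides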
# [16] = small-molecule microarray binders of probe aWnt5a, primary screen, biochemical, biotinylated probe, 635/667 nm fluorescence (AID 1113); conditions: higher = more signal;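 note: score merges 667 nm fluorescence intensity with signal-to-noise per printed feature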
# [17] = small-molecule microarray binders of probe aShh, primary screen, biochemical, biotinylated probe, 635/667 nm fluorescence (AID 1114); conditions: higher = more signal;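 note: probe is biotin-labelled aShh protein from a stem cell growth factor screen; measures binding of labelled protein to compounds printed on the slide; score merges feature fluorescence at 667 nm with signal-to-noise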
# [18] = small-molecule microarray binders of probe aNog, primary screen, biochemical, biotinylated probe, 635/667 nm fluorescence (AID 1115); conditions: higher = more signal;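 note: probe is biotinylated aNog protein used at 0.15 µg/mL for 1 h at 4 C; z-score combines 667 nm fluorescence of each spot with its signal to noise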
# [19] = molecular target: Torsin-1A-interacting protein 1 (Homo sapiens) (UniProt Q5JTV8); experiment: LAP1 binders from COS7 cell lysate, primary screen, small-molecule microarray, 635/667 nm fluorescence (AID 1116); conditions: COS7-hLAP1 lysate binding, 635 nm fluorescence, higher = more signal
# [20] = molecular target: Alpha-bungarotoxin (Bungarus multicinctus) (UniProt P60615); experiment: alpha-bungarotoxin binders on microarray, profiling panel, artefact control for SMM control protein annotation, biochemical, small-molecule microarray, Alexa647 label, 635/667 nm fluorescence (AID 1117); conditions: alpha-BTX-A647 binding fluorescence, higher = more signal
# Sequence of Alpha-bungarotoxin (Bungarus multicinctus) (P60615 whole entry, looked up): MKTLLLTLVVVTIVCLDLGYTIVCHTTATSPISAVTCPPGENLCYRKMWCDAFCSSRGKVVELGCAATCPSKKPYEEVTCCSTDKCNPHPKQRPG
# Sequence of Epidermal growth factor receptor (Homo sapiens) (P00533 whole entry, looked up): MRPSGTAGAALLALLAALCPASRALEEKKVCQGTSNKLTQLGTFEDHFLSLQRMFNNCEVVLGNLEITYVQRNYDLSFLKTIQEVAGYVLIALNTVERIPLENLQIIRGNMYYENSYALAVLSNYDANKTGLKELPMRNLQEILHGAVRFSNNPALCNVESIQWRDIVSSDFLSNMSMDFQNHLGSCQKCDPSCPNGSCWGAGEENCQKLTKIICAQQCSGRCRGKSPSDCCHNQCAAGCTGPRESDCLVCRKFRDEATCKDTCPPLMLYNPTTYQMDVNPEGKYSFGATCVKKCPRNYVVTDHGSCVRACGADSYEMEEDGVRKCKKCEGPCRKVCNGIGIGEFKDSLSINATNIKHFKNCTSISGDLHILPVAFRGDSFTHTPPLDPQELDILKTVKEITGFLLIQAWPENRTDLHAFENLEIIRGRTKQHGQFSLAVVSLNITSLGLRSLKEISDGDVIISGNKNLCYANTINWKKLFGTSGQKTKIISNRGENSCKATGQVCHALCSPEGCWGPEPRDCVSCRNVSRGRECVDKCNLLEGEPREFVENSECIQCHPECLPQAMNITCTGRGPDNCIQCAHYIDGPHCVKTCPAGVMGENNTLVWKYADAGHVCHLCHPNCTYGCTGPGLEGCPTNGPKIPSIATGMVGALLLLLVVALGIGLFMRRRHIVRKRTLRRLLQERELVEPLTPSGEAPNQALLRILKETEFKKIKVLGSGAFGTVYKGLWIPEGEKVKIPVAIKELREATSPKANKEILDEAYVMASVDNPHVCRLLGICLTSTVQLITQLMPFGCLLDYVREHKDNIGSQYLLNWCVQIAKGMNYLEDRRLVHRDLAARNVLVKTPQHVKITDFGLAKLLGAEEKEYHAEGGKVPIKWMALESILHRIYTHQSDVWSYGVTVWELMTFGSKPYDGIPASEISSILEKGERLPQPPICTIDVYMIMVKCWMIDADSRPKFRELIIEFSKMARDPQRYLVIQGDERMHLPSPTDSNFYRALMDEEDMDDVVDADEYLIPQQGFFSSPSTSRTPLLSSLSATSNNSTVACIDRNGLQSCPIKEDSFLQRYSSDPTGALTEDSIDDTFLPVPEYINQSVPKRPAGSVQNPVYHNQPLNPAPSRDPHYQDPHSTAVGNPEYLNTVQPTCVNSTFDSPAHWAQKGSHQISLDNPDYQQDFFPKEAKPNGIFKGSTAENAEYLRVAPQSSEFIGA
# Sequence of Fibroblast growth factor 10 (Homo sapiens) (O15520 whole entry, looked up): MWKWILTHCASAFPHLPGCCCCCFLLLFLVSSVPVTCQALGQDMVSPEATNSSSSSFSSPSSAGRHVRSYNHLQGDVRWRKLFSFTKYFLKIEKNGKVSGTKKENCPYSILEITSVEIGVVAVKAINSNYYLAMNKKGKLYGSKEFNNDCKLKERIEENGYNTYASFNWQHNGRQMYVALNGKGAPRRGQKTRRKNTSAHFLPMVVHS
# Sequence of Follistatin-related protein 3 (Homo sapiens) (O95633 whole entry, looked up): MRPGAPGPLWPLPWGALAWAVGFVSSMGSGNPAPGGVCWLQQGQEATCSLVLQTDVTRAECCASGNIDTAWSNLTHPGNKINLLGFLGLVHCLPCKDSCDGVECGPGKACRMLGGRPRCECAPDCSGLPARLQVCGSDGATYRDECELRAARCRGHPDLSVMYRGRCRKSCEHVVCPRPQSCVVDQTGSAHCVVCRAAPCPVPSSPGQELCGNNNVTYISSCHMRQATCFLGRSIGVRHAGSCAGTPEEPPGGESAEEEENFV
# Sequence of Dickkopf-related protein 1 (Homo sapiens) (O94907 whole entry, looked up): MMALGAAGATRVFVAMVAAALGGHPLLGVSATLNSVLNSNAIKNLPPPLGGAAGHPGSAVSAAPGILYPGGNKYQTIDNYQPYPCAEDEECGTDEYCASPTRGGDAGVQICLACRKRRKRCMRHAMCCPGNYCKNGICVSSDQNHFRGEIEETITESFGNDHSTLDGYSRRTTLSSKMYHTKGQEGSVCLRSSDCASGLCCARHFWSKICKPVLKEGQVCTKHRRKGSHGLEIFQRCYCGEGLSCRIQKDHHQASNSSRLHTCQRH
# Sequence of Torsin-1A-interacting protein 1 (Homo sapiens) (Q5JTV8 whole entry, looked up): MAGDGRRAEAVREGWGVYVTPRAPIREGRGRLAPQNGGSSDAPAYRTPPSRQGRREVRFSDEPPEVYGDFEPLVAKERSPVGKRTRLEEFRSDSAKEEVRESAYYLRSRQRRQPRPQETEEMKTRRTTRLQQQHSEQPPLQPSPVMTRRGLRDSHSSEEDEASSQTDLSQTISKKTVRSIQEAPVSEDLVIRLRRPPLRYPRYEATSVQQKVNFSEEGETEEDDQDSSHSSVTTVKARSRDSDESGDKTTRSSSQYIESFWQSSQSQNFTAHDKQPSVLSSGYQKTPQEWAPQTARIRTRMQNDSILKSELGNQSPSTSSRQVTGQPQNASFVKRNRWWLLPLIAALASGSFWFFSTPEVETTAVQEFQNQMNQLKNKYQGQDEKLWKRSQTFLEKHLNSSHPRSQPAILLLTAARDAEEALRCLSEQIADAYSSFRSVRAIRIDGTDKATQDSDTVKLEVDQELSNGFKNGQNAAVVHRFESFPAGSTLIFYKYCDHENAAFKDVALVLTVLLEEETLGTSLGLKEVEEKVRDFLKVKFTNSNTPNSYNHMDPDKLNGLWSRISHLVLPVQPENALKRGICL
# Sequence of Left-right determination factor 2 (Homo sapiens) (O00292 whole entry, looked up): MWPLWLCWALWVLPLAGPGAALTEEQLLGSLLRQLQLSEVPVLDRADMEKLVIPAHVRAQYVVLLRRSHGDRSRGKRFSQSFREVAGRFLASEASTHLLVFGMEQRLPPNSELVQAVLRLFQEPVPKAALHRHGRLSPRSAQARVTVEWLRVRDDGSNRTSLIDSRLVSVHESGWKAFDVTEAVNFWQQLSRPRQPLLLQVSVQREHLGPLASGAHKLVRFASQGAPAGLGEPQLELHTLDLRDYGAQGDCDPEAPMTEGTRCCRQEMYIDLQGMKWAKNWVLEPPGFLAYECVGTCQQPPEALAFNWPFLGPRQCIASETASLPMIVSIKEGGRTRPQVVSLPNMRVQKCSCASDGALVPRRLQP
Structure (SMILES),composite z-score [1],composite z-score [2],composite z-score [3],z-score [4],composite z-score [5],composite z-score [6],composite z-score [7],composite z-score [8],composite z-score [9],composite z-score [10],composite z-score [11],z-score [12],composite z-score [13],composite z-score [14],composite z-score [15],composite z-score [16],composite z-score [17],composite z-score [18],composite z-score [19],composite z-score [20]
C=CC[C@@H]1C=C[C@H](ON=C(C)CCC(=O)OC[C@H]2O[C@H](c3ccccc3)C=C[C@@H]2Oc2ccc(OC)cc2)[C@@H](CO)O1,0.892,-0.347,-0.524,-0.393 (inactive),-0.196,-0.855,-0.382,-0.532,0.0305,0.837,-0.0821,-1.54,-0.189,-0.725,-0.878,-0.152,-0.221,-0.158,0.106,-0.55
O=C1[C@H]2[C@H]3[C@H](O)[C@H](O)CC(=NOCc4ccccc4)[C@@H]3CC[C@H]2C(=O)N1C[C@@H]1CCCO1,0.0048,-0.168,-0.21,0.274 (inactive),0.179,-0.451,-0.0735,-0.304,-0.028,0.164,-0.236,0.189,0.316,0.583,-0.0696,-0.117,-0.0553,-0.158,-0.126,0.879
Cc1cc2c(nc1C)CCCCN2CC(C)ON=C1[C@H]2CCn3c(=O)n(-c4ccccc4)c(=O)n3[C@H]2[C@H](O)[C@@H]2O[C@H]12 (stereo not given in full),0.606,0.213,-0.0869,0.718 (inactive),1.11,0.331,0.302,1.05,0.7,1.3,-0.0964,-4.63,0.769,-0.895,-1.2,0.0839,0.258,0.0531,0.369,0.473
CCCCc1nc2c(c3c1C[C@H](C)OC3)CN(CCOc1ccccc1)CC2,0.489,0.107,-0.277,-1.21 (inactive),0.632,0.427,0.681,1.27,0.302,0.765,0.348,-0.659,0.814,-0.407,-0.7,-0.0738,-0.0977,-0.304,0.56,0.672
COC(=O)CC=C[C@@H](C)[C@@H](C=NOCC[C@@H]1C=C[C@H](OC(C)=O)[C@@H](COC(C)=O)O1)NS(=O)(=O)c1ccc(C)cc1,0.133,-0.322,-0.331,-0.43 (inactive),-0.183,0.328,0.736,0.0237,0.316,0.46,-0.0642,-1.45,0.851,-0.879,-1.47,-0.0519,0.0141,-0.429,0.164,-0.0729
COc1ccc(O[C@@H]2[C@H](O)CO[C@@H]2C=Cc2ccccc2)cc1,0.638,-0.228,-0.256,-1.63 (inactive),-0.0055,-0.0208,-0.169,0.367,0.148,0.448,0.16,0.238,0.138,0.0425,-0.665,-0.148,-0.399,-0.111,0.288,0.369
O=C1[C@H]2[C@H]3[C@H](O)[C@H](O)CC(=NOC[C@@H](O)COCc4ccco4)[C@@H]3CC[C@H]2C(=O)N1C[C@@H]1CCCO1,0.396,-0.549,-1.2,-0.134 (inactive),0.204,1.24,1.14,1.49,1.51,1.22,0.0714,0.557,1.11,-1.05,-1.73,-0.117,-0.0553,-0.218,0.3,-0.075
CCOC(=O)[C@H](Cc1ccccc1)NC(=O)CCC1CC(OC(=O)NCc2ccc3c(c2)OCO3)CC2(CCCC(COC(=O)NCCC(C)C)O2)O1 (stereo not given in full),1.21,-0.197,-0.287,0.0184 (inactive),1.12,0.18,-0.0617,0.743,0.415,0.367,1.38,-1.01,0.619,0.487,-0.252,0.0704,0.0639,-0.19,0.0293,0.434
CCOC(=O)[C@H](CC(C)C)NC(=O)CCC1CC(OC(=O)NCc2cccc3ccccc23)CC2(CCCC(COC(=O)NCC3CCCCC3)O2)O1 (stereo not given in full),0.442,-0.11,-0.369,-1.42 (inactive),0.924,0.941,0.344,0.855,0.6,0.0385,1.31,-1.93,0.559,0.162,-0.376,-0.0792,-0.2,-0.256,0.158,0.742
CC(C)CON=C1C[C@@H](O)[C@@H](O)[C@@H]2[C@@H]3C(=O)N(C[C@@H]4CCCO4)C(=O)[C@@H]3CC[C@@H]12,0.0599,0.52,0.0562,0.926 (inactive),-0.231,-0.622,-0.151,-0.336,-0.554,-0.148,0.267,0.444,0.0128,-0.333,0.0901,-0.173,-0.123,-0.103,-0.419,0.678
C=CC[C@@H]1C=C[C@H](ON=C(C)CCN2CCc3nc(-c4ccccc4)c(-c4ccccc4)cc3C2)[C@@H](CO)O1,0.775,-0.243,-0.574,0.0139 (inactive),0.524,0.702,0.359,0.808,0.627,1.07,1.36,-1.81,0.407,0.636,-0.252,-0.0735,-0.0626,-0.303,0.782,0.729
O=c1n(Cc2cc3c(cc2Cl)OCO3)c(=O)n2n1CC[C@@H]1C(=NOCc3ccccc3)[C@H]3O[C@H]3[C@@H](O)[C@@H]12,0.172,0.87,-0.546,-1 (inactive),0.531,0.432,0.452,0.587,0.669,0.111,0.439,0.51,0.582,0.0528,-0.827,-0.152,-0.34,-0.519,0.157,-0.0536
CCOC(=O)[C@H](CC(C)C)NC(=O)CCC1CC(OC(=O)NCc2ccc3c(c2)OCO3)CC2(CCCC(COC(=O)NCC(c3ccccc3)c3ccccc3)O2)O1 (stereo not given in full),0.517,-0.445,-0.491,0.907 (inactive),0.685,0.206,-0.519,0.503,0.0925,0.155,0.506,-0.0319,0.426,-0.378,-0.443,-0.169,-0.262,-0.137,0.126,0.443
CC(C)=CCCC(C)=CCON=C1C[C@@H](O)[C@@H](O)[C@@H]2[C@@H]3C(=O)N(Cc4ccccc4)C(=O)[C@@H]3CC[C@H]12,0.639,-0.21,-0.659,-1.83 (inactive),0.932,1.12,0.611,1.14,-0.523,1.11,0.759,-2.74,0.985,0.0703,-0.985,-0.164,-0.2,-0.0223,0.577,0.121
